Source: publication PMC5540273 (PLoS ONE, 2017)
Like-named read-outs stand apart in the source and are kept apart here.

Columns and labels:
GRK7 = conditions: concentration: 1 μM, replicates: in singlicate; n = 1
GSK3A = conditions: concentration: 1 μM, replicates: in singlicate; n = 1
GSK3B = conditions: n = 1
HASPIN = system: T1, HASPIN; conditions: concentration: 1 μM, replicates: in singlicate; n = 1
T1 construct: gene GSG2

HCK = conditions: concentration: 1 μM, replicates: in singlicate; n = 1
HIPK1 = conditions: concentration: 1 μM, replicates: in singlicate; n = 1
HIPK2 = conditions: concentration: 1 μM, replicates: in singlicate; n = 1
HIPK3 = conditions: concentration: 1 μM, replicates: in singlicate; n = 1
HIPK4 = conditions: concentration: 1 μM, replicates: in singlicate; n = 1
HPK1 = conditions: concentration: 1 μM, replicates: in singlicate; n = 1
HUNK = conditions: concentration: 1 μM, replicates: in singlicate; n = 1
ICK = conditions: concentration: 1 μM, replicates: in singlicate; n = 1
IGF1R = conditions: concentration: 1 μM, replicates: in singlicate; n = 1
IKK-alpha = system: T2, IKK-alpha; conditions: concentration: 1 μM, replicates: in singlicate; n = 1
T2 construct: gene CHUK

IKK-beta = system: T3, IKK-beta; conditions: concentration: 1 μM, replicates: in singlicate; n = 1
T3 construct: gene IKBKB

IKK-epsilon = system: T4, IKK-epsilon; conditions: concentration: 1 μM, replicates: in singlicate; n = 1
T4 construct: gene IKBKE

INSRR = conditions: concentration: 1 μM, replicates: in singlicate; n = 1
INSR = conditions: concentration: 1 μM, replicates: in singlicate; n = 1
IRAK1 = conditions: concentration: 1 μM, replicates: in singlicate; n = 1
IRAK3 = conditions: concentration: 1 μM, replicates: in singlicate; n = 1
[1] = concentration: 1 μM, replicates: in singlicate
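Further: KINOMEscan kinase panel screen.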

O=C(Nc1n[nH]c2nc(-c3nccs3)c(Br)cc12)C1CCCC1 [SB-742609]
%Inh (GRK7): 0% | %Inh (GSK3A): 96.8% | %Inh (GSK3B; 1 µM): 59% | %Inh (HASPIN): 0% | %Inh (HCK): 0% | %Inh (HIPK1): 0% | %Inh (HIPK2): 0% | %Inh (HIPK3): 20% | %Inh (HIPK4): 8% | %Inh (HPK1): 33% | %Inh (HUNK): 0% | %Inh (ICK): 85% | %Inh (IGF1R): 21% | %Inh (IKK-alpha): 28% | %Inh (IKK-beta): 27% | %Inh (IKK-epsilon): 0% | %Inh (INSRR): 32% | %Inh (INSR): 9% | %Inh (IRAK1): 38% | %Inh (IRAK3): 0%

O=C(Nc1n[nH]c2cc(-c3cccc(F)c3F)ccc12)C1CC1 [SB-733894]
%Inh (GRK7): 55% | %Inh (GSK3A): 0% | %Inh (GSK3B; [1]): 25% | %Inh (HASPIN): 9% | %Inh (HCK): 0% | %Inh (HIPK1): 29% | %Inh (HIPK2): 15% | %Inh (HIPK3): 19% | %Inh (HIPK4): 3% | %Inh (HPK1): 0% | %Inh (HUNK): 0% | %Inh (ICK): 22% | %Inh (IGF1R): 0% | %Inh (IKK-alpha): 0% | %Inh (IKK-beta): 5% | %Inh (IKK-epsilon): 11% | %Inh (INSRR): 0% | %Inh (INSR): 41% | %Inh (IRAK1): 0% | %Inh (IRAK3): 10%

CCn1c(-c2ccccn2)nc2cnccc21 [SB-736398]
%Inh (GRK7): 0% | %Inh (GSK3A): 22% | %Inh (GSK3B; [1]): 0% | %Inh (HASPIN): 47% | %Inh (HCK): 0% | %Inh (HIPK1): 0% | %Inh (HIPK2): 13% | %Inh (HIPK3): 0% | %Inh (HIPK4): 0% | %Inh (HPK1): 38% | %Inh (HUNK): 7% | %Inh (ICK): 9% | %Inh (IGF1R): 19% | %Inh (IKK-alpha): 37% | %Inh (IKK-beta): 17% | %Inh (IKK-epsilon): 0% | %Inh (INSRR): 0% | %Inh (INSR): 0% | %Inh (IRAK1): 45% | %Inh (IRAK3): 100%

Cl.Oc1ccc(-c2nc(-c3ccccc3)[nH]c2-c2ccncc2)cc1 [SB-428218]
%Inh (GRK7): 0% | %Inh (GSK3A): 11% | %Inh (GSK3B; [1]): 0% | %Inh (HASPIN): 15% | %Inh (HCK): 0% | %Inh (HIPK1): 5% | %Inh (HIPK2): 16% | %Inh (HIPK3): 1% | %Inh (HIPK4): 0% | %Inh (HPK1): 38% | %Inh (HUNK): 42% | %Inh (ICK): 3% | %Inh (IGF1R): 8% | %Inh (IKK-alpha): 0% | %Inh (IKK-beta): 0% | %Inh (IKK-epsilon): 12% | %Inh (INSRR): 0% | %Inh (INSR): 3% | %Inh (IRAK1): 33% | %Inh (IRAK3): 0%

COc1cc2ncnc(Nc3ccc4nc(-c5ccccc5)[nH]c4c3)c2cc1OC.Cl [GW282450]
%Inh (GRK7): 0% | %Inh (GSK3A): 0% | %Inh (GSK3B; [1]): 22% | %Inh (HASPIN): 0% | %Inh (HCK): 0% | %Inh (HIPK1): 6% | %Inh (HIPK2): 0% | %Inh (HIPK3): 32% | %Inh (HIPK4): 35% | %Inh (HPK1): 1% | %Inh (HUNK): 0% | %Inh (ICK): 4% | %Inh (IGF1R): 6% | %Inh (IKK-alpha): 0% | %Inh (IKK-beta): 0% | %Inh (IKK-epsilon): 0% | %Inh (INSRR): 0% | %Inh (INSR): 94.3% | %Inh (IRAK1): 25% | %Inh (IRAK3): 0%

Cc1cccc(-c2nc(Nc3cccc(C(N)=O)c3)c3ccccc3n2)n1 [GW876019]
%Inh (GRK7): 9% | %Inh (GSK3A): 16% | %Inh (GSK3B; [1]): 12% | %Inh (HASPIN): 14% | %Inh (HCK): 24% | %Inh (HIPK1): 44% | %Inh (HIPK2): 43% | %Inh (HIPK3): 2% | %Inh (HIPK4): 0% | %Inh (HPK1): 36% | %Inh (HUNK): 44% | %Inh (ICK): 0% | %Inh (IGF1R): 4% | %Inh (IKK-alpha): 0% | %Inh (IKK-beta): 0% | %Inh (IKK-epsilon): 0% | %Inh (INSRR): 0% | %Inh (INSR): 0% | %Inh (IRAK1): 14% | %Inh (IRAK3): 10%

CC(=O)Nc1nc2cnc(Nc3cc(NC(=O)c4cccc(CCC#N)c4)ccc3C)nc2s1
%Inh (GRK7): 6% | %Inh (GSK3A): 0% | %Inh (GSK3B; [1]): 0% | %Inh (HASPIN): 21% | %Inh (HCK): 21% | %Inh (HIPK1): 15% | %Inh (HIPK2): 20% | %Inh (HIPK3): 6% | %Inh (HIPK4): 5% | %Inh (HPK1): 0% | %Inh (HUNK): 0% | %Inh (ICK): 0% | %Inh (IGF1R): 0% | %Inh (IKK-alpha): 10% | %Inh (IKK-beta): 0% | %Inh (IKK-epsilon): 33% | %Inh (INSRR): 0% | %Inh (INSR): 34% | %Inh (IRAK1): 19% | %Inh (IRAK3): 21%

Cc1csc(-c2nc(Nc3ccncc3)c3ccccc3n2)n1 [GW869640]
%Inh (GRK7): 17% | %Inh (GSK3A): 0% | %Inh (GSK3B; [1]): 46% | %Inh (HASPIN): 87% | %Inh (HCK): 23% | %Inh (HIPK1): 7% | %Inh (HIPK2): 23% | %Inh (HIPK3): 36% | %Inh (HIPK4): 7% | %Inh (HPK1): 3% | %Inh (HUNK): 0% | %Inh (ICK): 33% | %Inh (IGF1R): 14% | %Inh (IKK-alpha): 48% | %Inh (IKK-beta): 41% | %Inh (IKK-epsilon): 0% | %Inh (INSRR): 11% | %Inh (INSR): 2% | %Inh (IRAK1): 12% | %Inh (IRAK3): 0%

COc1cc2ncn(-c3cc(OCC4CCCO4)c(C(N)=O)s3)c2cc1OC (stereo not drawn) [GSK204607]
%Inh (GRK7): 0% | %Inh (GSK3A): 20% | %Inh (GSK3B; [1]): 0% | %Inh (HASPIN): 26% | %Inh (HCK): 0% | %Inh (HIPK1): 7% | %Inh (HIPK2): 0% | %Inh (HIPK3): 17% | %Inh (HIPK4): 52% | %Inh (HPK1): 15% | %Inh (HUNK): 0% | %Inh (ICK): 0% | %Inh (IGF1R): 6% | %Inh (IKK-alpha): 0% | %Inh (IKK-beta): 0% | %Inh (IKK-epsilon): 24% | %Inh (INSRR): 0% | %Inh (INSR): 0% | %Inh (IRAK1): 0% | %Inh (IRAK3): 0%
